Source: PubChem BioAssay (EPA / NIEHS)
Active and inactive are the calls of the source. The calls were made as follows: active = hit-call score of the fitted dose curve at least 0.9, where 1 is the maximum; inactive = score below 0.9.

biological target: Transcription factor Sp1 (Homo sapiens) (UniProt P08047); assay: ATG_Sp1_CIS: Attagene CIS-FACTORIAL HepG2 Assay for human Specificity Protein 1 (Sp1) (AID 2282961); settings: HepG2 Sp1 cis-reporter transcription, actives raise or lower the signal
How it was run: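 Sp1-driven reporter mRNA, read as capillary electrophoresis fluorescence after RT-PCR, in transiently transfected HepG2 cells dosed for 24 h; signal change in either direction relative to DMSO.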

Chain of Transcription factor Sp1 (Homo sapiens) (P08047 whole entry, looked up): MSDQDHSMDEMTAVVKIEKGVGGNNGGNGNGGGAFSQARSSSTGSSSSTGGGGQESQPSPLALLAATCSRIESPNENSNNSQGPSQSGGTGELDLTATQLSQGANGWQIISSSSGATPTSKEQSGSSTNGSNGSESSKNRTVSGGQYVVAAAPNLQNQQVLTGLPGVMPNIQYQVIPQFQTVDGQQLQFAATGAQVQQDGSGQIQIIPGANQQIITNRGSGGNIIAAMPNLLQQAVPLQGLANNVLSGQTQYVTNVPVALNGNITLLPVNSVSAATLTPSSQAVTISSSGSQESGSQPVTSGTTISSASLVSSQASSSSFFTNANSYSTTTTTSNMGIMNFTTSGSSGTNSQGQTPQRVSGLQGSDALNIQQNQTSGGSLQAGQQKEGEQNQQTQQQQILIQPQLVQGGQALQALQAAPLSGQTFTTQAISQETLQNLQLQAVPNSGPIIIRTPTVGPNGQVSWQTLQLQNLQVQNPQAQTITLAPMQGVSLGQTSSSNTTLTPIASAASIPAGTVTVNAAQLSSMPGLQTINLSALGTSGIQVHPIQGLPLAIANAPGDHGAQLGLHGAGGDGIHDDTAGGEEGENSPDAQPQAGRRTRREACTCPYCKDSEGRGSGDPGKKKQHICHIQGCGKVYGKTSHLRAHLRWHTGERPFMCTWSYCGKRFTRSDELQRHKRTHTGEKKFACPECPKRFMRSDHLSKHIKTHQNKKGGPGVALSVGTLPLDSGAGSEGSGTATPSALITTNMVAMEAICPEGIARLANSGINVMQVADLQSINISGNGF

SMILES | outcome | AC50
CCOP(=O)(SC(C)CC)N1CCSC1=O (configuration not stated) | inactive | –
CCCCOC(=O)[C@@H](C)Oc1ccc(Oc2ccc(C#N)cc2F)cc1 | inactive | –
CC(=NC#N)N(C)Cc1ccc(Cl)nc1 | inactive | –
CCc1cccc(C)c1N(C(=O)CCl)C(C)COC (configuration not stated) | inactive | –
COc1cc(OC)nc(Sc2cccc(Cl)c2C(=O)O)n1 | inactive | –
CON=C(C(=O)OC)c1ccccc1CON=C(C)c1cccc(C(F)(F)F)c1 | inactive | –
CC1=NNC(=O)N(/N=C/c2cccnc2)C1 | inactive | –
S=C1NCCN1 | inactive | –
CC(C)=CC1C(C(=O)OCN2C(=O)C3=C(CCCC3)C2=O)C1(C)C (configuration not stated) | inactive | –
CC(C1CC1)C(O)(Cn1cncn1)c1ccc(Cl)cc1 (configuration not stated) | inactive | –
C#CC(C)(C)NC(=O)c1cc(Cl)cc(Cl)c1 | inactive | –
CCC(=O)Nc1ccc(Cl)c(Cl)c1 | inactive | –
O=C(O)c1cc(Oc2ccc(C(F)(F)F)cc2Cl)ccc1[N+](=O)[O-] | inactive | –
CCOP(=S)(OCC)SCCSCC | inactive | –
CCc1cnc(C2=NC(C)(C(C)C)C(=O)N2)c(C(=O)O)c1 (configuration not stated) | inactive | –
CCOP(=S)(Oc1cnc(C(C)(C)C)nc1)OC(C)C (configuration not stated) | – | 28.1 µM (active)
CCOP(=S)(OCC)OC(Cl)C(Cl)(Cl)Cl (configuration not stated) | inactive | –
CN(C)C(=O)Nc1cccc(C(F)(F)F)c1 | inactive | –
CNC(=O)ON=C(C)SC | inactive | –
CCCOc1nn(C(=O)NS(=O)(=O)c2ccccc2C(=O)OC)c(=O)n1C | inactive | –
CCOC(=O)COc1cc(-c2nn(C)c(OC(F)F)c2Cl)c(F)cc1Cl | inactive | –
CCOP(=S)(OCC)Oc1ccc([N+](=O)[O-])cc1 | inactive | –
